Records with an inconclusive call do not appear. Where a call stands in place of a potency, no number is given. Values without a mark were called inactive. Active and inactive are the calls of the source. The call rests on the fitted dose curve.
Molecular target: Acetylcholinesterase (Homo sapiens) (UniProt P22303)
Experiment: Acetylcholinesterase (AChE) small molecule antagonists: colormetric cell-based qHTS assay (AID 1347395); further: nearly all actives have a fitted effect of over 30% in size
Details: SH-SY5Y cells AChE activity, colorimetric (Ellman); series mostly up to 115 µM
Procedure, shortened: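 Colorimetric read-out: DTNB detects thiocholine released when cellular AChE in SH-SY5Y cells hydrolyses acetylthiocholine. Cells attached overnight, received compound for 30 min at 37 C, then substrate mix for 90 min at 37 C.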

Sequence of Acetylcholinesterase (Homo sapiens) (P22303 whole entry, looked up): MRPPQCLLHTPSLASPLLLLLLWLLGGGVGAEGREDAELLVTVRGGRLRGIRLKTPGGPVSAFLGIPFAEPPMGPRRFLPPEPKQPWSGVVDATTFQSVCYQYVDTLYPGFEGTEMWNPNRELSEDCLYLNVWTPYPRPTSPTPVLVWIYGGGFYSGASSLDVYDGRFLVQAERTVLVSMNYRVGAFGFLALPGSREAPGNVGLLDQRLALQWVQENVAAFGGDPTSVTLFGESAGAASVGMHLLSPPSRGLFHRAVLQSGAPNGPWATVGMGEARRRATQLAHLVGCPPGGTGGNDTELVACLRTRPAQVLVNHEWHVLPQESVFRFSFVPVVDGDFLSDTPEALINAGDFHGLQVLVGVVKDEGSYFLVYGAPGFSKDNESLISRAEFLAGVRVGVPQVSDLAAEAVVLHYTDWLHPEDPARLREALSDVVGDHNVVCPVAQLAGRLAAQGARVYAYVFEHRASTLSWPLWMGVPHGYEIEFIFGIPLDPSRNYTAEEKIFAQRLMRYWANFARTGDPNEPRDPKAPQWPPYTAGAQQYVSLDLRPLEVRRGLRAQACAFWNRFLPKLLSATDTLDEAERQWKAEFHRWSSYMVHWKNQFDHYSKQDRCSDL

| Compound | Potency | activity, negative = inhibition |
| --- | --- | --- |
| C=CCN(CC=C)CC=C | inactive | – |
| CO[C@H]1C=CO[C@@]2(C)Oc3c(C)c(O)c4c(O)c(cc(O)c4c3C2=O)NC(=O)/C(C)=C\C=C/[C@H](C)[C@H](O)[C@@H](C)[C@@H](O)[C@@H](C)[C@H](OC(C)=O)[C@@H]1C | inactive | – |
| COC(=O)C1CC(=O)C(C(=O)OC)CC1=O (configuration not stated) | – | 2.2% [at 10.5 µM] |
| CC(CN(C)C)CN1c2ccccc2CCc2ccccc21 (configuration not stated) | inactive | – |
| C1C[C@@H]2[C@H]3CC[C@H](C3)[C@@H]2C1 | inactive | – |
| O=C(Nc1ccc(Oc2ccc(Cl)cc2)c(Cl)c1)c1cc(I)cc(I)c1O | inactive | – |
| Cc1ccc(C(C)OC(=O)C2(C)CCC(C(=O)O)C2(C)C)cc1 (configuration not stated) | inactive | – |
| C=CCCCCCCCCC(=O)OCCCC | inactive | – |
| O=C1OC(=O)C2C3C=CC(C3)C12 (configuration not stated) | inactive | – |
| CCCCN1CCCC1C(=O)Nc1c(C)cc(C)cc1C (configuration not stated) | inactive | – |
| O=C(Oc1cccc2cccnc12)c1ccccc1 | inactive | – |
| O=S(O)(O)=S | – | -0.643% [at 10.5 µM] |
| CCCCNC1CC(C)(C)NC(C)(C)C1 | inactive | – |
| CCc1ccc(O)c(OC)c1 | inactive | – |
| CC/C=C\CCOC(C)=O | inactive | – |
| CC(=O)Oc1ccc(C(C)=O)cc1 | inactive | – |
| CNCCO | inactive | – |
| Nc1ccc(S(=O)(=O)O)c(N)c1 | inactive | – |
| N#CCN(CC#N)CCN(CC#N)CC#N | inactive | – |
| CCO | inactive | – |
| CC1=C(CC(=O)O)c2cc(F)ccc2/C1=C\c1ccc(S(C)(=O)=O)cc1 | inactive | – |
| COC(=O)c1ccc(I)cc1S(=O)(=O)NC(=O)Nc1nc(C)nc(OC)n1 | inactive | – |

Source: PubChem BioAssay (Tox21)
